Laboratory results from PubChem BioAssay (NCI).
Several values for one entry are separate records, joined by “and”; a condition that tells them apart may be missing. Identical values can stand only once. This is part of a sample that, as a whole, favours compounds with a hit. Of some 83,000 tested, about 20% had one in any assay.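 Method: cells in 96-well plates; compound added at one concentration; 48 h incubation; percent growth measured; values under 10 scored active.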 Activity calls are given as the source filed them.

Legend:
Assay in all cases: NCI-60 one-dose screen, 48 h (100 = growth as untreated, 0 = no growth, -100 = all killed)
Conditions in all cases: 10 µM unless noted
HCT-15 colon = test system: HCT-15 colon
HT29 colon = test system: HT29 colon
SNB-75 CNS = test system: SNB-75 CNS
U251 CNS = test system: U251 CNS
PC-3 prostate = test system: PC-3 prostate
SK-MEL-5 melanoma = test system: SK-MEL-5 melanoma
UACC-62 melanoma = test system: UACC-62 melanoma
LOX IMVI melanoma = test system: LOX IMVI melanoma
SK-MEL-28 melanoma = test system: SK-MEL-28 melanoma
SK-MEL-2 melanoma = test system: SK-MEL-2 melanoma
EKVX NSCLC = test system: EKVX NSCLC
SN12C renal = test system: SN12C renal
UO-31 renal = test system: UO-31 renal
TK-10 renal = test system: TK-10 renal
ACHN renal = test system: ACHN renal
CAKI-1 renal = test system: CAKI-1 renal
A498 renal = test system: A498 renal
CCRF-CEM leukemia = test system: CCRF-CEM leukemia
MOLT-4 leukemia = test system: MOLT-4 leukemia
SNB-19 CNS = test system: SNB-19 CNS

Measured: growth

Clc1nc(Oc2ccccc2)nc(-c2cn(-c3ccccc3)c3ccccc23)n1
active: SK-MEL-28 melanoma -18.3% | SK-MEL-2 melanoma -49.5%
inactive: HCT-15 colon 38.5% | HT29 colon 40.6% | SNB-75 CNS 105% | U251 CNS 47.2% | PC-3 prostate 41.3% | SK-MEL-5 melanoma 102% | UACC-62 melanoma 80.7% | LOX IMVI melanoma 10.7% | EKVX NSCLC 81.3% | SN12C renal 85.9% | UO-31 renal 17% | TK-10 renal 114% | ACHN renal 68.7% | CAKI-1 renal 13.4% | A498 renal 128% | CCRF-CEM leukemia 27.2% | MOLT-4 leukemia 47%

CC[N+](CC)(CC(=O)Nc1c(C)cccc1C)Cc1ccccc1
inactive: HCT-15 colon 88.6% and 104% | HT29 colon 101% and 102% | SNB-75 CNS 84.9% and 101% | SNB-19 CNS 95.4% and 96.8% | PC-3 prostate 84.3% and 97.2% | SK-MEL-5 melanoma 85.7% and 98.7% | LOX IMVI melanoma 79% and 98.3% | SK-MEL-28 melanoma 99.7% and 103% | SK-MEL-2 melanoma 107% and 119% | EKVX NSCLC 106% and 100% | UO-31 renal 92.6% and 71.6% | TK-10 renal 144% and 90.9% | ACHN renal 98.5% and 101% | CAKI-1 renal 108% and 91.9% | A498 renal 106% and 107% | MOLT-4 leukemia 99.8% and 98.6%

CC1=C(/C=C/C(C)=C/C=C/C(C)=C/C(=O)Nc2ccc(O)cc2)C(C)(C)CCC1
active: LOX IMVI melanoma 2.64% | UO-31 renal -4.99% | MOLT-4 leukemia 7.55%
inactive: HCT-15 colon 57% | HT29 colon 34.6% | SNB-75 CNS 57.6% | SNB-19 CNS 80.2% | PC-3 prostate 52.2% | SK-MEL-5 melanoma 43.9% | UACC-62 melanoma 22% | SK-MEL-28 melanoma 61.7% | SK-MEL-2 melanoma 78.6% | EKVX NSCLC 64.7% | SN12C renal 39.2% | TK-10 renal 103% | ACHN renal 52.2% | CAKI-1 renal 47% | A498 renal 71.4% | CCRF-CEM leukemia 19.5%

NC(=S)NN=C1CCC(C2CCCCC2)CC1 (stereo not drawn)
inactive: HCT-15 colon 61.9% and 66.1% | HT29 colon 90% and 79.7% | SNB-75 CNS 76.4% and 92.8% | SNB-19 CNS 96% and 102% | PC-3 prostate 89% and 74.1% | SK-MEL-5 melanoma 87.3% and 87.8% | UACC-62 melanoma 79.6% and 88.3% | LOX IMVI melanoma 99.8% | SK-MEL-28 melanoma 91.5% and 110% | SK-MEL-2 melanoma 96% and 90.2% | EKVX NSCLC 78.9% and 82.6% | UO-31 renal 69.3% and 45.9% | TK-10 renal 113% and 104% | ACHN renal 100% and 98.8% | CAKI-1 renal 81.9% and 96.2% | CCRF-CEM leukemia 81.1% and 92% | MOLT-4 leukemia 81.4% and 73.3%

CC1CCCC(=O)O1 (stereo not drawn)
inactive: HCT-15 colon 94.8% and 99.7% | SNB-75 CNS 83.3% and 95.6% | SNB-19 CNS 111% | U251 CNS 102% and 104% | PC-3 prostate 96.2% and 95.1% | SK-MEL-5 melanoma 102% and 108% | UACC-62 melanoma 109% and 101% | LOX IMVI melanoma 96.3% and 97.2% | SK-MEL-2 melanoma 103% and 107% | EKVX NSCLC 102% | UO-31 renal 92.8% and 76.7% | TK-10 renal 103% and 108% | ACHN renal 99.2% and 100% | CAKI-1 renal 95.7% and 102% | A498 renal 110% and 97.8% | CCRF-CEM leukemia 111% | MOLT-4 leukemia 99.5% and 106%

COc1cc(C(=O)N/N=C/c2ccc(N(C)C)cc2)cc(OC)c1OC
active: SK-MEL-5 melanoma 7.49% | A498 renal -3.05% | CCRF-CEM leukemia 8.58% | MOLT-4 leukemia -0.126%
inactive: HCT-15 colon 20% | SNB-75 CNS 38.4% | SNB-19 CNS 53.3% | PC-3 prostate 25.4% | UACC-62 melanoma 43.1% | LOX IMVI melanoma 20.5% | SK-MEL-28 melanoma 53.8% | EKVX NSCLC 75.7% | SN12C renal 41.3% | ACHN renal 45.1% | CAKI-1 renal 68.3%
